Shown are actives, neighbours in structure and some others; about 6% of the full set was active somewhere.
D1 ag – Allosteric Agonists of the Human D1 Dopamine Receptor: qHTS; HEK293 T-REx D1 cells, calcium flux, agonist mode; activation, % at 2 µM; 360,000 compounds, 1% hits; AID 504660, 2011; in the data active = activation above about 30%; note: 0% is about no effect
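Agonism was scored from calcium flux recorded over 180 s (1 read/s) after pintool compound addition, following a 10-cycle baseline. Cells were inducible force-coupled HEK293 TREx D1, plated overnight at 30 C and loaded with no-wash calcium dye.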
D1 antag – Antagonist of Human D 1 Dopamine Receptor: qHTS; D(1A) dopamine receptor (Homo sapiens), P21728; HEK293 TREx D1 cells, calcium flux, dopamine EC80; active compounds read low; activity change, negative = inhibition, % at 10 µM; 360,000 compounds, 3.2% hits; AID 504652, 2011; in the data active = activity change below about -30%; note: % is set by controls: 0 for no effect and ±100 for the full control effect
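Inducible Hek293 Trex D1 cells (tetracycline, overnight, 30 C). Calcium dye 30–90 min RT. Antagonist mode: EC80 dopamine added after 180 s compound read.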
DRD3 agonist – qHTS of D3 Dopamine Receptor Agonist: qHTS. max activation, %. 410,000 compounds, 0.58% hits. D3R DiscoveRx beta-arrestin cells, luminescence, 90 min; in the data active = max activation above about 30%; note: 0% is about no effect
Target sequence (P35462 whole entry, looked up): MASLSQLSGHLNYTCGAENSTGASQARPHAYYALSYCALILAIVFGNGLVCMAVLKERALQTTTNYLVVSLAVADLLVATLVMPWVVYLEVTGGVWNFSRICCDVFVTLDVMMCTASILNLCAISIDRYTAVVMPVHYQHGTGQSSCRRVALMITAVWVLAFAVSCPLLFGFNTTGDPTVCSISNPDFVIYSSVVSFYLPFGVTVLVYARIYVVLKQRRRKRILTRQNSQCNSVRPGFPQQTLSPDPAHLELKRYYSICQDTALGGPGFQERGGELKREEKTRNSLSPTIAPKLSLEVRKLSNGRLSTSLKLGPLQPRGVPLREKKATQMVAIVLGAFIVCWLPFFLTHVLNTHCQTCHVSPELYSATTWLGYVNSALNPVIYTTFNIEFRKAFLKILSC
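Cells at 1500/well, incubated overnight, then treated with pinned compounds (dopamine as control) for 90 min at 37 degrees C. DiscoveRx reagent added for 30 - 60 minutes at room temperature; luminescence read.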
D1 potentiator – Potentiators of Human D1 Dopamine Receptor: qHTS | D(1A) dopamine receptor (Homo sapiens), P21728 | HEK293 TREx D1 cells, calcium flux, dopamine EC20 potentiation | potentiation, % at 10 µM | 360,000 compounds, 0.036% hits; in the data active = potentiation above about 30%; note: 0% is about no effect
DRD3 antagonist – qHTS of D3 Dopamine Receptor Antagonist: qHTS. D3R cells, DiscoveRx beta-arrestin luminescence, antagonist mode; active compounds read low. max response, negative = inhibition, %. 360,000 compounds, 2.5% hits. AID 652054, 2013; in the data active = max response below about -50%; inconclusive = no clear call, values can overlap the other calls; note: % is set by controls: 0 for no effect and ±100 for the full control effect
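Cells plated overnight at 1500 cells/well, then exposed to library compounds with dopamine controls for 90 minutes at 37 degrees C. DiscoveRx reagent added for 30–60 minutes at room temperature; luminescence read, quantitative HTS format.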
Active calls of the source: *; ? = inconclusive; / = not tested or not shown.

SMILES	D1 ag	D1 antag	DRD3 agonist	D1 potentiator	DRD3 antagonist
Cc1ccc(-c2cn(CCN)c(-c3ccc(Cl)nc3)n2)cc1	0	9	-8	-5	1
COC(=O)c1c(N)nc(C)n1-c1ccc(OC)cc1	4	-14	-1	41*	-15
O=C(Cn1cnc2c(NCc3ccccc3)ncnc21)NCCCN1CCCC1=O	/	/	34*	/	24
COc1cccc2cc(C(=O)OCC(=O)NC3CCCC(C)C3C)c(=O)oc12 (configuration not stated)	/	/	82*	/	-9
N#C/C(=C/c1ccc(C(=O)O)cc1)C(=O)NCc1ccccc1	4	-5	7	-10	-10
Cc1cc(C)c2oc(-c3cccc(NC(=O)c4ccc(F)cc4)c3)nc2c1	2	-1	-5	0	0
O=C1CCN(Cc2ccccc2)C=C1C(=O)c1ccccc1	/	/	47*	/	-20
CC(=O)Nc1ccc(S(=O)(=O)Oc2ccc3c(c2)C(C)=CC(C)(C)N3)cc1	20	-42*	/	-5	/
CCOC(=O)N1CCC(NCCNC(=O)c2cccc(F)c2)CC1	3	-24	-68	2	-112*
O=C(CNC(=O)c1cccs1)N/N=C/c1c(F)cccc1Cl	2	13	-19	7	-51*
Cc1ccc(Cn2ccnc2SCC(=O)Nc2nc3ccccc3s2)cc1	1	0	-11	-1	/
Cc1ccc(C(=O)Oc2cc(C)n(C)c(=O)c2)cc1	2	-10	35*	-2	91
c1ccc(CNCc2nnc(-c3cc4ccccc4[nH]3)s2)cc1	0	10	/	-6	/
COc1ccc(CCNC(=O)CN2C(=O)COc3ccccc32)cc1OC	2	18	-4	0	/
CC(C)c1ccc(NC(=O)CSc2nc3ccccc3nc2Cc2ccccc2)cc1	2	-13	-7	-1	/
CC(CCc1ccccc1)NS(=O)(=O)c1ccccc1 (configuration not stated)	7	-37*	0	-3	7
COCCNC(=O)c1c(CS(=O)(=O)c2ccccc2)noc1C(=O)NCc1ccccc1	3	10	36*	0	13
CCOc1c2ccc(C(=O)N[C@H](C)C3CCCCC3)cc2nn1CC	0	-11	-9	-6	-82*
NC(=O)CS(=O)(=O)c1nc2ccccc2n1CC(=O)N1CCCCC1	2	-13	12	-8	-5
N#Cc1ccc(NC(=O)C2Cc3ccccc3CN2S(=O)(=O)c2ccc(F)cc2)cc1 (configuration not stated)	3	-12	0	-3	/
CC(=O)NC1(C2CCCCC2=O)CCCCC1 (configuration not stated)	2	-22	-1	-2	-65*
CC(C)Cn1c([N+](=O)[O-])nc2c1c(=O)[nH]c(=O)n2C	3	9	-10	-1	-13
O=C(NCCCN1CCN(c2ccc(F)cc2)CC1)c1ccc2nc(Cc3ccccc3)oc2c1	26	-38*	-22	-4	/
COc1ccc(CN(C)C(=O)c2cccc(S(=O)(=O)N3CCN(c4ccccc4)CC3)c2)c(OC)c1OC	0	-33*	15	-9	12
N#C/C(=C\c1cn(Cc2ccc(F)cc2)c2ccccc12)C(=O)NCc1ccco1	7	-36*	15	-11	-4
C/C(=N\NC(=O)Cn1nc(C)c([N+](=O)[O-])c1C)c1ccc(Cl)s1	6	18	-2	18	-62*
